Assay outcomes: PubChem BioAssay, National Center for Advancing Translational Sciences (NCATS)
BAZ2B inh – qHTS Assay for Inhibitors of BAZ2B; Bromodomain adjacent to zinc finger domain protein 2B (Homo sapiens), Q9UIF8; actives 4.4% (n = 360,000); AlphaScreen BAZ2B-H3K14Ac peptide displacement; Potency, µM (series often up to 114 µM), for the others: at the top dose activity change, negative = inhibition, actives largely listed as inhibitors; further: on the % scale 0 is the no-effect control and ±100 the full control effect; nearly all actives have a fitted effect of over 60% in size
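Multi-concentration screen (max 110 uM) measuring displacement of acetylated histone H3 peptide from BAZ2B by AlphaScreen, using 50 nM protein, 50 nM peptide and 10 ug/mL streptavidin donor plus Ni-chelate acceptor beads.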
G9a block – qHTS Assay for Inhibitors of Histone Lysine Methyltransferase G9a. Histone-lysine N-methyltransferase EHMT2 (Homo sapiens), Q96KQ7. G9a H3K9 monomethylation, AlphaScreen, 2 h. Potency, µM (titrated, usually from 102 µM), without a hit: top-dose activity, negative = inhibition, usual class: inhibitors. actives 8.8% (n = 350,000); further: on the % scale 0 is the no-effect control and ±100 the full control effect; nearly all actives have a fitted effect of over 75% in size
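AlphaScreen detection with an anti-monomethyl H3K9 antibody quantified product after a 2 h room-temperature reaction containing 500 nM biotinylated H3K9 peptide, 20 µM SAM and 20 nM enzyme, which had been preincubated 15 min with compound.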
HP1b chromo inh – HTS for Inhibitors of HP1-beta Chromodomain Interactions with Methylated Histone Tails; Chromobox protein homolog 1 (Homo sapiens), P83916; AlphaScreen HP1-beta / biotin-H3K9me3 peptide binding; Potency, µM (doses to about 114 µM), for inactives: at the top dose activity change, negative = inhibition, most hits filed as inhibitors; actives 0.56% (n = 390,000); further: nearly all actives have a fitted effect of over 70% in size
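HP1-beta protein (50 nM final) preincubated 30 min at room temperature with biotinylated H3(1-18)K9me3 peptide (50 nM) in PBS pH 7.4, 0.01% Tween-20, then compound added for 30 min. AlphaScreen streptavidin donor/nickel chelate acceptor beads (10 ug/mL final), 30 min dark, luminescence read.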
JMJD2A Tudor inh – qHTS Assay for Inhibitors of JMJD2A-Tudor Domain | Lysine-specific demethylase 4A (Homo sapiens), O75164 | AlphaScreen JMJD2A-Tudor / H3K4me3 peptide binding | Potency, µM (series often up to 114 µM), for the others: at the highest dose activity change, negative = inhibition, most hits filed as inhibitors | actives 4.4% (n = 390,000) | AID 504339, 2011; further: on the % scale 0 is the no-effect control and ±100 the full control effect; nearly all actives have a fitted effect of over 50% in size
GLS inhibitor – qHTS for Inhibitors of Glutaminase (GLS). GLS enzymatic activity, qHTS titration. Potency, µM (top dose mostly 45.5 µM), without a hit: top-dose activity change, negative = inhibition, most hits filed as inhibitors. Glutaminase kidney isoform, mitochondrial (Homo sapiens), O94925. actives 0.21% (n = 410,000); further: on the % scale 0 is the no-effect control and ±100 the full control effect
Target sequence (O94925 whole entry, looked up, canonical isoform): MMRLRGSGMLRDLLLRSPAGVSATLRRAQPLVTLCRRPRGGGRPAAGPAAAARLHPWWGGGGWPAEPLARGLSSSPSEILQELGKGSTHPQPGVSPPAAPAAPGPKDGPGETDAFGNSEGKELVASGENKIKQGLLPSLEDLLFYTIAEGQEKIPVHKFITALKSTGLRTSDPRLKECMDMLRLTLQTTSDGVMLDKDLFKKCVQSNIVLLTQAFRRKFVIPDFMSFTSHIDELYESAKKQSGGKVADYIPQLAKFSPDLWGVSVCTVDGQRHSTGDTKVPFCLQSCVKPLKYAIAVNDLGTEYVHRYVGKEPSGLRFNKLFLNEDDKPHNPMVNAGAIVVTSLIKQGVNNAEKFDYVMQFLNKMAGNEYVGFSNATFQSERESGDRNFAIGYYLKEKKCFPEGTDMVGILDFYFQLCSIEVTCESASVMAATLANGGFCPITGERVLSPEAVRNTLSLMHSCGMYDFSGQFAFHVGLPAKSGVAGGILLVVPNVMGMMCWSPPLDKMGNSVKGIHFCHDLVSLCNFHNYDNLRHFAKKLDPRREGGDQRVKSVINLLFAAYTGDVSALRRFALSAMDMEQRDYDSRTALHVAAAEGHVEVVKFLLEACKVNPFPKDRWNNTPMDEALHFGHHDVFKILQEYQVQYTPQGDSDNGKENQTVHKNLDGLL
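hKGA in 45 mM KH2PO4 (pH 8.2), 0.02% Tween-20 with compound, then 1mM L-Glutamine (stock as added) plus glutamate oxidase/HRP/Amplex red coupling mix. Fluorescence read initially and after 30 min at RT; signal change reflects glutamate formation.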
Starred values were filed as active, the others as inactive; ? = inconclusive; . = not tested or not shown; [ ] = remark or other dose. Most compounds without a hit are left out; they make up all but 10% or so of the library. The call rests on the fitted dose curve; in most records, active means well fitted curve in the direction sought with a large enough effect; inconclusive means small, poorly fitted or top-dose-only effect, or another doubt; inactive means no such curve, though single readings can be large; an effect the other way counts as inactive or inconclusive. Potency means the concentration at half of the fitted maximal effect.

SMILES | BAZ2B inh | G9a block | HP1b chromo inh | JMJD2A Tudor inh | GLS inhibitor
O=C1CC[C@@H](CN(Cc2ccccc2)Cc2cn[nH]c2-c2cc3ccccc3o2)N1 | ? | 0.0%[59 µM] | 6.7% | -20.7% | 3.0%
O=C(NCc1cccnc1)c1cccc2c1C(=O)N(Cc1cccnc1)C2 | -8.6% | 14.1%[59 µM] | 17.5% | ? | -0.5%
C=CCc1cc(OC)ccc1OCCN(C)Cc1ccccc1 | 50.1µM* | 12.6µM* | ? | 25.1µM* | 0.2%
Oc1ccc(Br)cc1C=Nc1ccc(Cl)cc1 | . | -41.2% | -17.7% | -32.3% | 67.5%
COc1cc2c(cc1OC)C(C(=O)O)C(c1ccc(C)o1)N(C)C2=O (stereo unspecified) | -4.5% | -12.6%[59 µM] | 63.6% | -16.8% | 1.0%
COc1ccc(-c2cc(=O)oc3c(C)c(OCc4nn[nH]n4)ccc23)cc1 | -1.1% | ? | 27.7% | 5.6% | 34.9%
CCCOc1ccc(/C(O)=C2/C(=O)C(=O)N(CCCn3ccnc3)C2c2ccco2)cc1 (stereo unspecified) | -7.2% | . | 39.1% | ? | 3.1%
CN1C(=O)C(=C2CCCCCC2)SC1=S | 1.9% | 44.7µM* | 75.2% | 1.0% | -5.0%
Cc1nc(SCC(=O)N2c3ccccc3NC(=O)CC2C)c2c(C)c(C)sc2n1 (stereo unspecified) | 4.9% | 44.7µM* | 33.4% | -13.1% | 3.9%
Cc1cc(NS(=O)(=O)c2ccc(Nc3nc(-c4ccc(O)cc4)cs3)cc2)no1 | ? | 50.1µM* | -19.8% | ? | -2.8%
CCN(CC)S(=O)(=O)c1ccc(N2CCc3ccccc3C2)nc1 | 12.5% | 39.8µM* | 51.9% | 18.9% | -1.8%
CCn1cc(C=O)c2cc(S(=O)(=O)N3CCOCC3)ccc21 | 2.6% | -11.1% | 11.4% | -2.1% | 0.3%
O=C(NCc1ccccn1)C1CCN(S(=O)(=O)c2cc(Cl)ccc2Cl)CC1 | -9.3% | 119.6%[59 µM] | 31.1% | -12.0% | -12.0%
Cc1cccc(C(=O)Nc2cc3c(cc2N2CCCCC2)n(C)c(=O)c(=O)n3C)c1 | -0.3% | 3.7%[59 µM] | 30.5% | 1.7% | 0.8%
CCn1cc(C(=O)N2CCN(c3ccc(OC)cc3)CC2)c(=O)c2cc(S(=O)(=O)N3CCCCC3)ccc21 | ? | 50.1µM* | -6.8% | -29.9% | 24.0%
CCOC(=O)C1=C(N)Oc2cc(C)[nH]c(=O)c2C1c1ccncc1 (stereo unspecified) | -7.7% | 10.3% | 21.4% | -12.0% | 10.4%
CCOC(=O)/C(C#N)=C/c1c(N2CCN(c3ccc(OC)cc3)CC2)nc2c(C)cccn2c1=O | 8.91µM* | 8.91µM* | ? | ? | -2.0%
COc1ccc(/C=C/C(=O)NC(=S)NNC(=O)c2ccco2)cc1 | 9.4% | 12.6µM* | 23.0% | -10.5% | 30.7%
O=c1c2c(-c3cccc([N+](=O)[O-])c3)ccnc2[nH]n1-c1ccccc1 | -18.8% | ? | 15.9% | -23.8% | -1.6%
COc1ccc(/C=C2\CCOC2=O)cc1 | 3.5% | 10.4%[0.0925 µM] | 29.4% | -3.4% | -4.5%
CN=c1scc(-c2ccc(OC)cc2)n1/N=C(\C)c1cccnc1 | 31.6µM* | 31.6µM* | 44.7µM* | 50.1µM* | 4.6%
CCN(CC)C(=O)Cn1cc(C(=O)C(=O)N2CCN(c3ccc(OC)cc3)CC2)c2ccccc21 | -33.6% | 50.1µM* | 7.5% | -19.2% | 30.1%
CC(=O)N/C(=C\c1ccccc1)C(=O)OCc1ccccc1 | 4.6% | . | 28.6% | -12.9% | -0.2%
Cc1ccc(S(=O)(=O)c2nc(-c3ccco3)oc2NCC2CCCO2)cc1 (stereo unspecified) | -36.3% | 10µM* | 25.9% | -17.2% | 5.0%
CC(C)Sc1nc(-c2ccccc2)cc(=O)[nH]1 | -32.1% | 35.5µM* | 11.0% | -9.7% | 1.7%
SMILES | BAZ2B inh | G9a block | HP1b chromo inh | JMJD2A Tudor inh | GLS inhibitor
CCN(CC)c1ccc(C2Nc3cccc4cccc(c34)N2)c(O)c1 | 11.2µM* | 31.6µM* | ? | 35.5µM* | 2.7%
Cc1ccc(NC(=S)NCC(C)C)cc1 | -3.5% | -18.3%[59 µM] | 15.6% | -6.4% | 16.6%
O=C(N/N=C/c1cc(Br)ccc1O)c1ccccc1Cl | ? | 2.6% | 26.8% | ? | 11.2%
Cc1ccc(S(=O)(=O)N2CCN(CCC#N)CC2)cc1 | 20µM* | 7.08µM* | 44.7µM* | 3.55µM* | 63.4%
COc1ccc(OC)c(C2C(C(=O)c3cccs3)=C(O)C(=O)N2CCN(C)C)c1 (stereo unspecified) | 11.8% | 50.1µM* | 24.0% | -23.6% | 23.6%
CCN1CCc2c(OCC(=O)N3CCc4ccccc43)cccc2C1=O | -2.9% | -2.6% | . | . | .
Cc1ccc2nsnc2c1S(=O)(=O)N(Cc1cc2cccc(C)c2[nH]c1=O)CC1CCCO1 (stereo unspecified) | -2.9% | -35.9%[12.7 µM] | 0.3% | -26.1% | -3.6%
COc1ccc(C(=O)/C(=C/O)N=Nc2ccc(F)cc2)cc1 | 31.6µM* | ? | -28.9% | 56.2µM* | 20.5%
Cc1ccc(NC(=O)Cc2ccc3c(c2)CCCC3)cc1C | -3.3% | ? | -11.0% | 0.6% | 1.0%
Cc1cc(C)cc(NC(=O)CCc2nc3sc4c(c3c(=O)[nH]2)CCCC4)c1 | -38.1% | -2.6%[59 µM] | 18.3% | -27.4% | -8.5%
CCNc1cc2n(c(=O)n1)CCc1cc(OC)c(OC)cc1-2 | -2.3% | 2.6% | 14.2% | -17.4% | 19.6%
Cc1ccnc(NS(=O)(=O)c2ccc(N3C(=O)c4ccccc4C3=O)cc2)n1 | -9.7% | 14.7%[59 µM] | 41.5% | -3.5% | 1.6%
Cc1cc(=O)[nH]c(SCC(=O)NCc2ccco2)n1 | ? | ? | -29.9% | 79.4µM* | -21.3%
CCOC(=O)CSc1nnc(NC(=O)c2cccc([N+](=O)[O-])c2C)s1 | -7.8% | 25.1µM* | 30.6% | -9.6% | 10.0%
Cc1cc(C)c2sc(N(CCCN(C)C)C(=O)c3ccc(S(=O)(=O)N4CCCc5ccccc54)cc3)nc2c1 | 11.2µM* | 44.7µM* | -7.2% | 39.8µM* | 2.4%
O=C(CCl)Nc1nc(-c2ccco2)c(-c2ccco2)s1 | 50.1µM* | 11.2µM* | ? | ? | 2.1%
COc1ccc(C(=O)N2CCOCC2)cc1S(=O)(=O)N1CCCc2ccccc21 | 21.0% | 13.2% | 9.5% | -30.4% | -1.4%
COCCCn1c(=O)/c(=C\c2cccc(OC)c2OC)s/c1=C(/C#N)C(=O)Nc1ccc(C(=O)O)cc1 | 44.7µM* | -20.6%[59 µM] | 6.4% | -8.8%[11.4 µM] | -1.5%
C/C=C/c1ccc(OCCCNC)c(OC)c1 | 50.1µM* | 15.8µM* | ? | 1.12µM* | 6.3%
